Source: ChEMBL document CHEMBL1961873, “Compounds: GSK PKIS; Assays: Nanosyn kinase panel” (2012)

How the values were obtained:
[1] = target: Ribosomal protein S6 kinase alpha-6 (Homo sapiens) (UniProt Q9UK32); conditions: at 1 µM;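 note: each value is a mean inhibition of RSK4 from a GSK PKIS panel screen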
[2] = target: T1, Serine/threonine-protein kinase Sgk1 (Homo sapiens) (UniProt O00141); conditions: at 0.1 µM
T1 sequence (whole entry): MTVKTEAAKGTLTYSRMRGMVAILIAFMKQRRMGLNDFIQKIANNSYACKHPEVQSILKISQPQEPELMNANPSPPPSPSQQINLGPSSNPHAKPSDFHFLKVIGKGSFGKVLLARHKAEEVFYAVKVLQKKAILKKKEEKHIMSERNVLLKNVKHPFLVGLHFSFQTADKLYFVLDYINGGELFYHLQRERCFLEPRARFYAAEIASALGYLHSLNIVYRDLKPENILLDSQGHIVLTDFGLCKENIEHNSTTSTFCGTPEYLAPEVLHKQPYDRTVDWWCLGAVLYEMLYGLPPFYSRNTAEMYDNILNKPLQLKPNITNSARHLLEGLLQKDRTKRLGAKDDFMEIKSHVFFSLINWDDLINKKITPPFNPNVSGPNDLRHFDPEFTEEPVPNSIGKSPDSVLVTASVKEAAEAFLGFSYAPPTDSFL

[3] = target: T1, Serine/threonine-protein kinase Sgk1 (Homo sapiens); conditions: at 1 µM
[4] = target: T2, Serine/threonine-protein kinase Sgk2 (Homo sapiens) (UniProt Q9HBY8); conditions: at 0.1 µM
T2 sequence (whole entry): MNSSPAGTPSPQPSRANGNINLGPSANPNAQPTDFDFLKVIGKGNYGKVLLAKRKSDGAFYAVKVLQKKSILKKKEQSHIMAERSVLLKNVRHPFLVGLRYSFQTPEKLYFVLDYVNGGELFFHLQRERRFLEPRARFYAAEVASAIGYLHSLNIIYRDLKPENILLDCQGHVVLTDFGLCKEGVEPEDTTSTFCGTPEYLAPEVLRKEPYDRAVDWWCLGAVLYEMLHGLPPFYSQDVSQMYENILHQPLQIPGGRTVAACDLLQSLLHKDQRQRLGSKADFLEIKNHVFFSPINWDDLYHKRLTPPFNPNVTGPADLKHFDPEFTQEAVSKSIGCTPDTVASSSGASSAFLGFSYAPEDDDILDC

[5] = target: T2, Serine/threonine-protein kinase Sgk2 (Homo sapiens); conditions: at 1 µM
[6] = target: T3, Serine/threonine-protein kinase Sgk3 (Homo sapiens) (UniProt Q96BR1); conditions: at 0.1 µM
T3 sequence (whole entry): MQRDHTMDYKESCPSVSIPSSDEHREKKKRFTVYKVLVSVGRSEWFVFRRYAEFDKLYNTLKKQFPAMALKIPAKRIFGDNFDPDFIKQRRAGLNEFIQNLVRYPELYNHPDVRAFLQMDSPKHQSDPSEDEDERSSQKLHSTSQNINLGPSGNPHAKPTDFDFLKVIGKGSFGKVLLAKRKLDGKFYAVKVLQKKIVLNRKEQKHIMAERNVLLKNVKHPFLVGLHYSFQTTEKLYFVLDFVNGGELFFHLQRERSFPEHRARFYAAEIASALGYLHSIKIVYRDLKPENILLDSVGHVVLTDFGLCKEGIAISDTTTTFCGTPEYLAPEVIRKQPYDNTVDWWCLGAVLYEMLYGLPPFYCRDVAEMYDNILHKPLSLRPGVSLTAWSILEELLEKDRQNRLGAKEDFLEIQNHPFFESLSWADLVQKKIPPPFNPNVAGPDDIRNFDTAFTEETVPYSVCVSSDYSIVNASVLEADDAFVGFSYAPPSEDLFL

[7] = target: T3, Serine/threonine-protein kinase Sgk3 (Homo sapiens); conditions: at 1 µM
[8] = target: 5'-AMP-activated protein kinase catalytic subunit alpha-1 (Homo sapiens) (UniProt Q13131); conditions: at 0.1 µM
[9] = target: 5'-AMP-activated protein kinase catalytic subunit alpha-1 (Homo sapiens) (UniProt Q13131); conditions: at 1 µM
[10] = target: 5'-AMP-activated protein kinase catalytic subunit alpha-2 (Homo sapiens) (UniProt P54646); conditions: at 0.1 µM
[11] = target: 5'-AMP-activated protein kinase catalytic subunit alpha-2 (Homo sapiens) (UniProt P54646); conditions: at 1 µM
[12] = target: T4, NUAK family SNF1-like kinase 1 (Homo sapiens) (UniProt O60285); conditions: at 0.1 µM
T4 sequence (whole entry): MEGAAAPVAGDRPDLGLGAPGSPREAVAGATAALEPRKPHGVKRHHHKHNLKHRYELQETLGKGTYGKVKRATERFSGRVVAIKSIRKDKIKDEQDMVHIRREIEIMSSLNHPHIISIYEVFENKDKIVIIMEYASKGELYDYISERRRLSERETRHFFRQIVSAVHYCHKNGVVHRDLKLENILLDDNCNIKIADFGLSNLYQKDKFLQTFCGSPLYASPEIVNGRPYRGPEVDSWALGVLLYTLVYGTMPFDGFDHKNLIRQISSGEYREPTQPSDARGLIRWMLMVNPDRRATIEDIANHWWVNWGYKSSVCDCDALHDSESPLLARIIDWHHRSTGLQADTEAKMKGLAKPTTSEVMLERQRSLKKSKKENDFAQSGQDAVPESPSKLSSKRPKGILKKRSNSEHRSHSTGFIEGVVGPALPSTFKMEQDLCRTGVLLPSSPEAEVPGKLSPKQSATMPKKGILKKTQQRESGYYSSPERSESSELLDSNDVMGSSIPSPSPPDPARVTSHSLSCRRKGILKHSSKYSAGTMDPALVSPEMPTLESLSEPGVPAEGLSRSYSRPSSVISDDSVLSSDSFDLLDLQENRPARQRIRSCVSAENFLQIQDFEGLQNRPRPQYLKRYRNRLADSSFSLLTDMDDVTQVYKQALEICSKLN

[13] = target: T4, NUAK family SNF1-like kinase 1 (Homo sapiens); conditions: at 1 µM
[14] = target: T5, Serine/threonine-protein kinase BRSK1 (Homo sapiens) (UniProt Q8TDC3); conditions: at 0.1 µM
T5 sequence (whole entry): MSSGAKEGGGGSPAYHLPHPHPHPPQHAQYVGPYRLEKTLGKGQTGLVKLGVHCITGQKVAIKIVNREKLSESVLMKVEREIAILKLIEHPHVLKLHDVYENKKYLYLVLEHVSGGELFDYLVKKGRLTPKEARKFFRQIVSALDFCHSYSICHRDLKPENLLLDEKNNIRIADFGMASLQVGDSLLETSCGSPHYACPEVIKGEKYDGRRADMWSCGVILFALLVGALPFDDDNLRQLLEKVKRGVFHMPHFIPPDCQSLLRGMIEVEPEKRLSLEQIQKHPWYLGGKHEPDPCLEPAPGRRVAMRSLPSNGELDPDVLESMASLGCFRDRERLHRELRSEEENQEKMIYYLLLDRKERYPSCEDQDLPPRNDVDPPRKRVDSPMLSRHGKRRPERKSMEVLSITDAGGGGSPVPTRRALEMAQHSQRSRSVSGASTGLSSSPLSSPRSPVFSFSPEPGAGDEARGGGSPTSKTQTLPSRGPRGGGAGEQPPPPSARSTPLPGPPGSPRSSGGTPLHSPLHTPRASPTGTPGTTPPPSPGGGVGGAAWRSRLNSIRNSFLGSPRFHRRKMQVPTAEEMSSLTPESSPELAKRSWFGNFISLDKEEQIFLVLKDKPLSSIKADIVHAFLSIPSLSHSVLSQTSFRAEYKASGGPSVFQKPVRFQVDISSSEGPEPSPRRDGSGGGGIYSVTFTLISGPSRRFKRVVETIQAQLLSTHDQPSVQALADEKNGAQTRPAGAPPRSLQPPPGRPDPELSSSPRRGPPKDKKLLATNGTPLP

[15] = target: T5, Serine/threonine-protein kinase BRSK1 (Homo sapiens); conditions: at 1 µM
[16] = target: T6, Serine/threonine-protein kinase BRSK2 (Homo sapiens) (UniProt Q8IWQ3); conditions: at 0.1 µM
T6 sequence (whole entry): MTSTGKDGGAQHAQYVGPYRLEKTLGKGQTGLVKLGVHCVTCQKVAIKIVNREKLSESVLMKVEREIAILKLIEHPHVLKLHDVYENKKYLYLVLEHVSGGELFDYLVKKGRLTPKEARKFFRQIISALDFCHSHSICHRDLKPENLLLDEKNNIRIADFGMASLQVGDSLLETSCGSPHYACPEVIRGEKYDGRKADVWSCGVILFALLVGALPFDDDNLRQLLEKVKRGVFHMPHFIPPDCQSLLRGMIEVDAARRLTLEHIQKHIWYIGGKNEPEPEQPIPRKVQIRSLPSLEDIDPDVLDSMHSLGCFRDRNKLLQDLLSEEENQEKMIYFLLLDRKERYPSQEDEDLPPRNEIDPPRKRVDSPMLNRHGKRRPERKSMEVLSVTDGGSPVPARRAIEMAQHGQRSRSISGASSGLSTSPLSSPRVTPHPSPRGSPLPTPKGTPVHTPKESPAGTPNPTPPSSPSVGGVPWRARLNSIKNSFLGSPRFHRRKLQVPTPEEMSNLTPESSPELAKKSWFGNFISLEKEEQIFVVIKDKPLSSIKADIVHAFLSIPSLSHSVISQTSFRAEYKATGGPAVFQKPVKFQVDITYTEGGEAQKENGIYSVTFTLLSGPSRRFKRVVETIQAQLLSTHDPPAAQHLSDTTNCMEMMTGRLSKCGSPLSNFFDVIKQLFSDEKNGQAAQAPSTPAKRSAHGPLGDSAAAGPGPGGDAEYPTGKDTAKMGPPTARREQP

[17] = target: T6, Serine/threonine-protein kinase BRSK2 (Homo sapiens); conditions: at 1 µM
[18] = target: Calcium/calmodulin-dependent protein kinase type 1D (Homo sapiens) (UniProt Q8IU85); conditions: at 0.1 µM
[19] = target: Calcium/calmodulin-dependent protein kinase type 1D (Homo sapiens) (UniProt Q8IU85); conditions: at 1 µM
[20] = target: Calcium/calmodulin-dependent protein kinase type II subunit alpha (Homo sapiens) (UniProt Q9UQM7); conditions: at 0.1 µM;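 note: reported values are averages (mean inhibition of CAMK2A)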
Chain of Calcium/calmodulin-dependent protein kinase type II subunit alpha (Homo sapiens) (Q9UQM7 whole entry): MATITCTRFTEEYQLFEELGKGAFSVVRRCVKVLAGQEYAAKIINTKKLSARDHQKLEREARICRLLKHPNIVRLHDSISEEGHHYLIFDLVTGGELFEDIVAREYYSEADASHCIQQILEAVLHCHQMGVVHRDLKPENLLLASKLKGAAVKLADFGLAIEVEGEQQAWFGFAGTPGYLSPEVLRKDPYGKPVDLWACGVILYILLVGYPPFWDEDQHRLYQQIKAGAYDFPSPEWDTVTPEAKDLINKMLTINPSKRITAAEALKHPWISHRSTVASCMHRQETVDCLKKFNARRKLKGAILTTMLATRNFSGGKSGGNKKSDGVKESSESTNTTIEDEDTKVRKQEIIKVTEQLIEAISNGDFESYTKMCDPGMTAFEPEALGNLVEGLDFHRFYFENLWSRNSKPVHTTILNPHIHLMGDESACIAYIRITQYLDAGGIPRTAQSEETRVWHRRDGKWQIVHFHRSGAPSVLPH

Chain of Calcium/calmodulin-dependent protein kinase type 1D (Homo sapiens) (Q8IU85 whole entry, looked up): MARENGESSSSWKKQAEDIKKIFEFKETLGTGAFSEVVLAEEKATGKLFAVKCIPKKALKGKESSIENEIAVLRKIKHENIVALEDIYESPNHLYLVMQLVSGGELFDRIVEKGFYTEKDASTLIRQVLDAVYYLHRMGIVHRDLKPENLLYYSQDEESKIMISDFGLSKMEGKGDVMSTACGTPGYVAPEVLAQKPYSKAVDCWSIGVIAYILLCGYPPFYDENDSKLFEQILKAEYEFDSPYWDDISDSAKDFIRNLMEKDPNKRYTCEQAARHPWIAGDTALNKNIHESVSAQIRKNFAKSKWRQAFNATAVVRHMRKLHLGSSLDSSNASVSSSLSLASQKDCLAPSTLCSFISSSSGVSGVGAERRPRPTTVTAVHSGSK
Chain of Ribosomal protein S6 kinase alpha-6 (Homo sapiens) (Q9UK32 whole entry): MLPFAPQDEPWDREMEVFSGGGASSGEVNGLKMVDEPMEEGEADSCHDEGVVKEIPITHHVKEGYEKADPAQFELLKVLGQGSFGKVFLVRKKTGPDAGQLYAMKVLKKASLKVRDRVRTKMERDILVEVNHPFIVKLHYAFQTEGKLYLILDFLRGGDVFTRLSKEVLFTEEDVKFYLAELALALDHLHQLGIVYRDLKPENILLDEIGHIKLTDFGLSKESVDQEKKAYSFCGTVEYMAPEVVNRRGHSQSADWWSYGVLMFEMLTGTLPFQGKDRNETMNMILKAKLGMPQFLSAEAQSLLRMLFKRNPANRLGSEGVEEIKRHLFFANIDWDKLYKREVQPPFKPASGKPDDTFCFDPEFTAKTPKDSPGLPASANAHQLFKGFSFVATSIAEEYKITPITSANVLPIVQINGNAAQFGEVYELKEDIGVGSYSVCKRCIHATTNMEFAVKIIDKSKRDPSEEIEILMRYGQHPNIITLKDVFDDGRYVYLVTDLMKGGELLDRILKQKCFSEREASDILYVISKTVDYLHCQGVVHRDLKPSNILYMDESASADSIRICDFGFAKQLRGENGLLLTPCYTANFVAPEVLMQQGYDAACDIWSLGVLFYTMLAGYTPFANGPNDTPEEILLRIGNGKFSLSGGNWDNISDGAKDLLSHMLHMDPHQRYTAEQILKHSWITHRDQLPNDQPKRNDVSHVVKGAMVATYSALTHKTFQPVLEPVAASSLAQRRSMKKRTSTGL
Chain of 5'-AMP-activated protein kinase catalytic subunit alpha-2 (Homo sapiens) (P54646 whole entry, looked up): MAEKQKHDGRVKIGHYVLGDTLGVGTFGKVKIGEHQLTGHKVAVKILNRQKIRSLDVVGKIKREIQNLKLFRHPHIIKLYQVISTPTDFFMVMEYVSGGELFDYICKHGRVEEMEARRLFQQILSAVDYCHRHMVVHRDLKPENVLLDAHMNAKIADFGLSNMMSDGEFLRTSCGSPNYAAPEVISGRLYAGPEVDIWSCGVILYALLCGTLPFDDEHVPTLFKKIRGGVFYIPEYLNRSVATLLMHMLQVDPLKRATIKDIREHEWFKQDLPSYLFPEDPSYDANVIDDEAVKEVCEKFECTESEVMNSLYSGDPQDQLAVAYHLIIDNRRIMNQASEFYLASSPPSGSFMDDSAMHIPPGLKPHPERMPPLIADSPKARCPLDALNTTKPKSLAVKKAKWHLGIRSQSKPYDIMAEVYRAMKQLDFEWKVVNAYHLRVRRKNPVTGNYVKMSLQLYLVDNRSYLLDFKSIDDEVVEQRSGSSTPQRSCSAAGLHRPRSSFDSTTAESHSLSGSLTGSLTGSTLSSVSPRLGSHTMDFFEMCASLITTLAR
Chain of 5'-AMP-activated protein kinase catalytic subunit alpha-1 (Homo sapiens) (Q13131 whole entry, looked up): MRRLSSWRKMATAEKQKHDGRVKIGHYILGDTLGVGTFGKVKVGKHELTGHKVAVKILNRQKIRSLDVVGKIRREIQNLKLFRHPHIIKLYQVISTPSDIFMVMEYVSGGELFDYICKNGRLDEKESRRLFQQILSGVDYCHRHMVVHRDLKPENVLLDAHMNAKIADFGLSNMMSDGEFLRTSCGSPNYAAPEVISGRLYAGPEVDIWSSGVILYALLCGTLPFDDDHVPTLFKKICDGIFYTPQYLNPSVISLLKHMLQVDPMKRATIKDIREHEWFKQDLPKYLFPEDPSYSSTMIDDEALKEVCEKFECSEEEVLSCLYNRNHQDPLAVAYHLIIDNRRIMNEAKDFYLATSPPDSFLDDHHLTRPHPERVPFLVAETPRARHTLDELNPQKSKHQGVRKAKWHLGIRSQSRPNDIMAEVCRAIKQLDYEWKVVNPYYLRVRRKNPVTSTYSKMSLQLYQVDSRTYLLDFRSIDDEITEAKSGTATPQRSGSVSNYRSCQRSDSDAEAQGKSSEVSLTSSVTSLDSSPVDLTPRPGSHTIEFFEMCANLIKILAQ

O=C(O[C@H]1CN[C@H](C#Cc2cc3ncnc(Nc4ccc5c(ccn5Cc5cc(F)ccc5F)c4)c3s2)C1)N1CCOCC1
inhibition [1]: 2.42%
inhibition [2]: 3.69%
inhibition [3]: 3.13%
inhibition [4]: 4.36%
inhibition [5]: 0.96%
inhibition [6]: 3.53%
inhibition [7]: 3.51%
inhibition [8]: 3.06%
inhibition [9]: 1.13%
inhibition [10]: 3.89%
inhibition [11]: 3.87%
inhibition [12]: 1.19%
inhibition [13]: 1.94%
inhibition [14]: 1.2%
inhibition [15]: 0.38%
inhibition [16]: 1.23%
inhibition [17]: 0.73%
inhibition [18]: 0.69%
inhibition [19]: 2.19%
inhibition [20]: 2.78%

O=C(Nc1n[nH]c2nnc(-c3cccnc3)cc12)C1CC1
inhibition [1]: 0.26%
inhibition [2]: 0.71%
inhibition [3]: -0.17%
inhibition [4]: -0.62%
inhibition [5]: 3.04%
inhibition [6]: -2.68%
inhibition [7]: -0.26%
inhibition [8]: -0.35%
inhibition [9]: 0.39%
inhibition [10]: 0.65%
inhibition [11]: 0.41%
inhibition [12]: 1.34%
inhibition [13]: 0.53%
inhibition [14]: -0.56%
inhibition [15]: -3.34%
inhibition [16]: 0.35%
inhibition [17]: 1.6%
inhibition [18]: 0.85%
inhibition [19]: 0.89%
inhibition [20]: -1.44%

Fc1cccc(COc2ccc(Nc3ncncc3C#Cc3ccccc3)cc2Cl)c1
inhibition [1]: 1.91%
inhibition [2]: 3.17%
inhibition [3]: 7.69%
inhibition [4]: 5.33%
inhibition [5]: 8.63%
inhibition [6]: 5.19%
inhibition [7]: 7.34%
inhibition [8]: 3.44%
inhibition [9]: 7.14%
inhibition [10]: 1.38%
inhibition [11]: 2.35%
inhibition [12]: 1.2%
inhibition [13]: 3.38%
inhibition [14]: -0.12%
inhibition [15]: 3.27%
inhibition [16]: 0.86%
inhibition [17]: 4.6%
inhibition [18]: -0.31%
inhibition [19]: -0.49%
inhibition [20]: 4.42%

CCN1CCC(C(=O)Nc2n[nH]c3nnc(-c4cccc(F)c4F)cc23)CC1
inhibition [1]: 0.55%
inhibition [2]: 0.58%
inhibition [3]: 1.25%
inhibition [4]: 2.32%
inhibition [5]: 0.65%
inhibition [6]: -1.34%
inhibition [7]: 1.23%
inhibition [8]: 0.5%
inhibition [9]: 2.46%
inhibition [10]: 1.01%
inhibition [11]: 3.06%
inhibition [12]: 3.72%
inhibition [13]: 5.44%
inhibition [14]: -0.16%
inhibition [15]: 1.41%
inhibition [16]: 1.7%
inhibition [17]: 3.77%
inhibition [18]: 0.68%
inhibition [19]: 0.83%
inhibition [20]: -1.94%

N#Cc1ccc2c(-c3ccnc(NC4CC4)n3)c(-c3ccc(F)cc3)nn2c1
inhibition [1]: 1.24%
inhibition [2]: 1.64%
inhibition [3]: 1.98%
inhibition [4]: -0.02%
inhibition [5]: -1.14%
inhibition [6]: 2.02%
inhibition [7]: 1.13%
inhibition [8]: 0.78%
inhibition [9]: 0.77%
inhibition [10]: 0.36%
inhibition [11]: 1.42%
inhibition [12]: -1.39%
inhibition [13]: -2.95%
inhibition [14]: -0.28%
inhibition [15]: -0.2%
inhibition [16]: -0.61%
inhibition [17]: 1.09%
inhibition [18]: -0.16%
inhibition [19]: 0.14%
inhibition [20]: -0.56%

COC(=O)Nc1nc2cc(Oc3ccc(NC(=O)Nc4ccccc4)cc3)ccc2[nH]1
inhibition [1]: 0.36%
inhibition [2]: 2.77%
inhibition [3]: 5.31%
inhibition [4]: 0.16%
inhibition [5]: 3.69%
inhibition [6]: 3.38%
inhibition [7]: 5.17%
inhibition [8]: 2.62%
inhibition [9]: 2.79%
inhibition [10]: 0.01%
inhibition [11]: 0.9%
inhibition [12]: -0.53%
inhibition [13]: -0.72%
inhibition [14]: -0.86%
inhibition [15]: 0.34%
inhibition [16]: 0.79%
inhibition [17]: 2.06%
inhibition [18]: 0.99%
inhibition [19]: -1.18%
inhibition [20]: 2.23%

COc1cccc(-n2ncc3c(N/N=C/c4ccc(C(=O)NCCN(C)C)cc4)ncnc32)c1
inhibition [1]: 6.67%
inhibition [2]: 8.85%
inhibition [3]: 47.9%
inhibition [4]: 6.05%
inhibition [5]: 40.1%
inhibition [6]: 3.22%
inhibition [7]: 3.92%
inhibition [8]: 3.69%
inhibition [9]: 12.3%
inhibition [10]: 2.3%
inhibition [11]: 14.5%
inhibition [12]: 43.9%
inhibition [13]: 77.2%
inhibition [14]: 23.5%
inhibition [15]: 67.2%
inhibition [16]: 33.3%
inhibition [17]: 72%
inhibition [18]: 0.97%
inhibition [19]: 5.99%
inhibition [20]: 2.13%
